Where a name gives a salt, the structure may show the parent alone.
Legend:
Conditions in all cases: 20 µM; incubation time: 27 h, anaerobic, 37 °C;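 for the amine columns active = adjusted P below 0.05 in both replicates with a change the same way and a mean fold change under 0.8 or over 1.25; inactive = the rest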
[1] = test system: Clostridium sporogenes DSM 1664; test: growth (OD595) fold change vs plate DMSO controls (fold change (ratio)); higher = more growth
Summary of the method: (§1)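 Each value is the mean of 2 biological replicates, and fold changes above 1.5 were set to NA. The underlying readings were taken at 595 nm from shaken anaerobic mGAM cultures in 96-well plates after 27 h at 37 °C. They were blank-subtracted, corrected for compound background using 20 µM compound solutions in water, and converted to OD with a calibration factor of 5. Growth is the fold change relative to the median of the plate DMSO controls.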

Escherichia coli IAI1 [2] = test: as above
Summary of the method: as §1

[3] = test system: Klebsiella aerogenes DSM 30053; test: as above
Summary of the method: as §1

[4] = test system: Ruminococcus gnavus DSM 108212; test: as above
Summary of the method: as §1

[5] = test system: Klebsiella aerogenes DSM 30053; test: fold change of Histamine concentration vs plate DMSO controls (fold change (ratio)); higher = more amine produced, active = hit call of the paper (significant change in both replicates, either direction)
Summary of the method: (§2)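 Using LC–triple-quadrupole MS with dynamic MRM, amines were quantified against external calibration curves and corrected for drift within each batch. Samples were whole anaerobic mGAM cultures of four gut strains, grown 27 h at 37 °C from OD 0.1 before 1:1 dilution, extracted with cold acetonitrile/methanol containing 0.1% formic acid and centrifuged. Compounds were present at 20 µM final (sweeteners at 50 µM final). The numbers are fold changes versus plate DMSO controls, each the mean of 2 biological replicates.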

[6] = test system: Clostridium sporogenes DSM 1664; test: fold change of Tryptamine concentration vs plate DMSO controls (fold change (ratio)); higher = more amine produced, active = hit call of the paper (significant change in both replicates, either direction)
Summary of the method: as §2

[7] = test system: Ruminococcus gnavus DSM 108212; test: as above
Summary of the method: as §2

Escherichia coli IAI1 [8] = test: fold change of Putrescine concentration vs plate DMSO controls (fold change (ratio)); higher = more amine produced, active = hit call of the paper (significant change in both replicates, either direction)
Summary of the method: as §2

[9] = test system: Klebsiella aerogenes DSM 30053; test: as above
Summary of the method: as §2

Escherichia coli IAI1 [10] = test: fold change of Cadaverine concentration vs plate DMSO controls (fold change (ratio)); higher = more amine produced, active = hit call of the paper (significant change in both replicates, either direction)
Summary of the method: as §2

[11] = test system: Klebsiella aerogenes DSM 30053; test: as above
Summary of the method: as §2

[12] = test system: Ruminococcus gnavus DSM 108212; test: fold change of 2-Phenylethylamine concentration vs plate DMSO controls (fold change (ratio)); higher = more amine produced, active = hit call of the paper (significant change in both replicates, either direction)
Summary of the method: as §2

SMILES	growth [1]	growth (Escherichia coli IAI1 [2])	growth [3]	growth [4]	fold change of Histamine concentration [5]	fold change of Tryptamine concentration [6]	fold change of Tryptamine concentration [7]	fold change of Putrescine concentration (Escherichia coli IAI1 [8])	fold change of Putrescine concentration [9]	fold change of Cadaverine concentration (Escherichia coli IAI1 [10])	fold change of Cadaverine concentration [11]	fold change of 2-Phenylethylamine concentration [12]
Cc1nc(N(C)C)nc(OC(=O)N(C)C)c1C	1.02	1	0.963	1.06	1.01 (inactive)	1.12 (inactive)	0.985 (inactive)	0.905 (inactive)	1 (inactive)	1.02 (inactive)	1 (inactive)	0.945 (inactive)
C[C@@H]1[C@@H](c2ccc(Cl)cc2)SC(=O)N1C(=O)NC1CCCCC1	1.01	1.08	1.07	1	0.918 (inactive)	0.989 (inactive)	0.913 (inactive)	0.955 (inactive)	1.03 (inactive)	0.972 (inactive)	1.02 (inactive)	0.882 (inactive)
CC(N)C(O)c1ccccc1 (centres undefined) [Phenylpropanolamine hydrochloride]	0.914	1.04	0.98	1.21	1.1 (inactive)	1.22 (inactive)	1.07 (inactive)	1.06 (inactive)	1.03 (inactive)	1.05 (inactive)	0.982 (inactive)	1.08 (inactive)
O=C(O)COc1ccc(Cl)cc1Cl	0.956	1.01	1.07	1.22	0.958 (inactive)	1.02 (inactive)	0.967 (inactive)	1 (inactive)	1 (inactive)	0.996 (inactive)	1.01 (inactive)	0.929 (inactive)
CC1C=CC=CCCC=CC=CC=CC=CC(OC2OC(C)C(O)C(N)C2O)CC2OC(O)(CC(O)C(O)CCC(O)CC(O)CC(O)CC(=O)OC(C)C(C)C1O)CC(O)C2C(=O)O (centres undefined) [Nystatine]	0.964	0.993	1.01	1.16	0.962 (inactive)	0.989 (inactive)	1.01 (inactive)	0.999 (inactive)	1 (inactive)	1.05 (inactive)	1.01 (inactive)	0.998 (inactive)
C=CCN1CC[C@]23c4c5ccc(O)c4O[C@H]2C(=O)CC[C@@]3(O)[C@H]1C5 [Naloxone hydrochloride]	1.22	1.04	1.03	1.24	1.04 (inactive)	1.01 (inactive)	0.998 (inactive)	1.02 (inactive)	0.997 (inactive)	0.994 (inactive)	0.997 (inactive)	0.985 (inactive)
CCSC(C)CC1CC(=O)C(/C(CC)=N/OC/C=C/Cl)=C(O)C1 (mixture of isomers)	0.928	1.04	0.988	0.939	1.02 (inactive)	1.01 (inactive)	1.03 (inactive)	1.02 (inactive)	0.996 (inactive)	1 (inactive)	1.01 (inactive)	0.99 (inactive)
CCCC[N+]1(C)[C@@H]2C[C@@H](OC(=O)[C@H](CO)c3ccccc3)C[C@H]1[C@@H]1O[C@@H]12 (some centres undefined) [N-Butylscopolammonium bromide]	0.954	1.22	0.974	1.06	1.03 (inactive)	0.921 (inactive)	0.946 (inactive)	1.27 (inactive)	1.01 (inactive)	0.975 (inactive)	0.99 (inactive)	0.913 (inactive)
O=C(CCCN1CCC(n2c(=O)[nH]c3ccccc32)CC1)c1ccc(F)cc1 [Benperidol]	1.07	0.943	0.941	0.827	1 (inactive)	1.01 (inactive)	1.03 (inactive)	0.998 (inactive)	1.02 (inactive)	1.02 (inactive)	1.02 (inactive)	1.05 (inactive)
COP(=O)(NC(C)=O)SC (centres undefined)	1.04	0.98	1.02	1.04	1 (inactive)	1.02 (inactive)	1 (inactive)	1.02 (inactive)	1 (inactive)	1.02 (inactive)	0.997 (inactive)	1 (inactive)
CN1CCC2(C)c3cc(O)ccc3N(C)C12 (single isomer, unassigned; (-)) [(-) Eseroline fumarate salt]	1.01	1.04	1.03	1.16	1 (inactive)	1.02 (inactive)	0.951 (inactive)	0.99 (inactive)	1 (inactive)	0.994 (inactive)	0.995 (inactive)	0.954 (inactive)
N[C@@H]1C[C@H]1c1ccccc1 [Tranylcypromine hydrochloride]	1.05	0.992	1.03	1.02	1.1 (inactive)	0.972 (inactive)	0.964 (inactive)	1.01 (inactive)	1.03 (inactive)	1.03 (inactive)	0.995 (inactive)	0.928 (inactive)
COc1cc([C@@H]2c3cc4c(cc3[C@H](O)[C@H]3COC(=O)[C@H]23)OCO4)cc(OC)c1OC [Podophyllotoxin]	1.13	1.18	1.14	0.888	0.958 (inactive)	1.01 (inactive)	1.03 (inactive)	1.06 (inactive)	1.02 (inactive)	0.931 (inactive)	1.02 (inactive)	1.02 (inactive)
CC(C)(C)C(O)C(Oc1ccc(Cl)cc1)n1cncn1 (centres undefined)	0.989	1.11	0.994	0.928	0.993 (inactive)	0.962 (inactive)	0.998 (inactive)	1.08 (inactive)	0.999 (inactive)	0.937 (inactive)	1 (inactive)	0.975 (inactive)
COCC(=O)N(c1c(C)cccc1C)[C@H](C)C(=O)OC	0.945	1.01	1.03	0.974	1 (inactive)	1.01 (inactive)	1.02 (inactive)	1.02 (inactive)	0.996 (inactive)	0.99 (inactive)	1.01 (inactive)	1.05 (inactive)
CC(C)c1c(CN(C)C(C)Cc2ccccc2)n(C)n(-c2ccccc2)c1=O (centres undefined) [Famprofazone]	1.02	1.15	1.06	1.05	0.986 (inactive)	0.954 (inactive)	1.06 (inactive)	1.03 (inactive)	1.02 (inactive)	0.998 (inactive)	1.01 (inactive)	1.02 (inactive)
COCC(=O)N(c1c(C)cccc1C)C(C)C(=O)OC (centres undefined)	0.957	1.02	1.04	1.02	0.965 (inactive)	0.98 (inactive)	0.983 (inactive)	1.04 (inactive)	1 (inactive)	1.01 (inactive)	1.01 (inactive)	0.983 (inactive)
C=CC(N)=O [Acrylamide]	0.971	0.969	0.977	0.973	0.995 (inactive)	1.03 (inactive)	0.999 (inactive)	0.967 (inactive)	0.987 (inactive)	1.04 (inactive)	0.972 (inactive)	1.03 (inactive)
CN1[C@@H]2CC[C@H]1C[C@@H](OC1c3ccccc3CCc3ccccc31)C2 [Deptropine citrate]	0.826	1	0.992	0.954	1.06 (inactive)	1.17 (inactive)	0.877 (inactive)	1.04 (inactive)	1.02 (inactive)	1.11 (inactive)	0.999 (inactive)	0.928 (inactive)
CNC(=O)ON=C(C)SC	1.01	0.969	1	0.984	1.04 (inactive)	1.06 (inactive)	1.06 (inactive)	1 (inactive)	0.967 (inactive)	0.892 (inactive)	1 (inactive)	1.09 (inactive)
COc1ccc(C(=CC(=O)N2CCOCC2)c2ccc(Cl)cc2)cc1OC (mixture of isomers)	1.18	1.01	1.01	0.966	1.01 (inactive)	1.11 (inactive)	1.08 (inactive)	0.946 (inactive)	0.965 (inactive)	0.929 (inactive)	1.06 (inactive)	1.09 (inactive)
Nc1nc(N)nc(N)n1 [Melamine]	0.88	0.99	0.966	1.11	0.958 (inactive)	1.05 (inactive)	1.01 (inactive)	0.988 (inactive)	0.956 (inactive)	0.95 (inactive)	1.01 (inactive)	1.05 (inactive)
CNC(=O)c1cc(C#N)cc(C)c1NC(=O)c1cc(Br)nn1-c1ncccc1Cl	1.13	0.996	0.981	1.06	1 (inactive)	1.2 (inactive)	1.06 (inactive)	0.935 (inactive)	0.938 (inactive)	0.886 (inactive)	1.02 (inactive)	1.08 (inactive)
C=C(C)[C@@H]1[C@H]2OC(=O)[C@@H]1[C@]1(O)C[C@H]3O[C@]34C(=O)O[C@H]2[C@]14C [Picrotoxinin]	1	0.983	1.04	1.15	0.896 (inactive)	1.01 (inactive)	1.02 (inactive)	0.898 (inactive)	0.932 (inactive)	0.998 (inactive)	0.987 (inactive)	1.03 (inactive)
CCCN(CCC)C(=O)SCc1ccccc1	1.02	1	1.03	0.973	1.04 (inactive)	1.02 (inactive)	0.923 (inactive)	1.02 (inactive)	1.01 (inactive)	0.995 (inactive)	0.993 (inactive)	0.897 (inactive)
O=C1C=CC(=O)C=C1 [1,4-Benzoquinone]	0.883	0.868	0.844	0.66	0.996 (inactive)	1.02 (inactive)	1.18 (inactive)	0.967 (inactive)	1 (inactive)	0.943 (inactive)	1.11 (inactive)	1.66 (active)
CC(C)C[C@H](CN)CC(=O)O [Pregabalin]	0.96	0.982	0.982	0.865	1.06 (inactive)	1.04 (inactive)	1.05 (inactive)	1.03 (inactive)	1 (inactive)	1.02 (inactive)	0.982 (inactive)	1.06 (inactive)

Reference: the supplement of paper PMC12494721
